# PubChem BioAssay AID1508600 (Functional Genomics Laboratory (NCATS/FGL), 2020)
# Hit rate of the full screen: of about 53,000 sequences, about 3,700 (7%) were called active. This excerpt belongs to a sample that is enriched for actives. A number with no mark means an inactive call.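 How the source made its calls: active means gene knockdowns whose robust z-score for IL-1 alpha signal is at least 2 or at most -2, so actives lie on both sides; inactive means the rest.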
# Experiment: Components of the Cytosolic LPS Sensing Pathway: Gene Identification via Genome-wide siRNA Screen;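 further: robust z of the log signal after scaling to non-targeting control siRNA wells of the plate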
# Conditions: RAW264.7 macrophages, IL-1a HTRF, actives lie on both sides, screened at 100 nM (by protocol), cells primed 5 h with Pam3CSK4 first
# In short: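 Supernatant IL-1a by HTRF from RAW264.7 cells primed with Pam3CSK4 (5 hours) and transfected with LipidA (24 hour) after 48h siRNA knockdown at 100 nM; cell viability checked with CellTiter-Glo.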
row,Sequence,z-score
1,GGGAAGUGGAAACAGUUCUTT against Icam2,0.461
2,CGAUUCCGUCAAAUUAAAGTT against Catsper2,0.156
3,GGGUGUCAUCCUUAUCCUGTT against Olfr655,-0.0528
4,CCCUCUUUAUCGUCUGUGATT against Gpha2,-2.89 (active)
5,GGAAUUACGAAGCUGUGUGTT against Cdkl3,-2.36 (active)
6,GGUCACUGUAAAAUGAACCTT against Odf2,1.48
7,GGAGGCUAUUACUGUUUAUTT against Fam107b,0.601
8,GGGUCUUUGUACAGAUUGCTT against Olfr275,0.0844
9,GCUUUACCUGCAUAUUCCATT against Nradd,-2.04 (active)
10,CCUCAUGGUGAUGAUAUCCTT against Taar6,-1.35
11,CCUUCUAGACACCAUACCCTT against Pidd1,0.259
12,UAGUCACAAGGUUUGAAACTT against Fbxw24,-0.822
13,GGCCGUUUCACUACCAUUCTT against Ier2,0.259
14,GGAGCUCCUACCAAGACUUTT against Klhl38,1.07
15,GCAAAUUGGUCAUCGACUGTT against Alg1,0.0456
16,GGUACGACUUGGAAGAAAUTT against Rock2,-0.415
17,GGUUAAAGGAGCAGUCUAUTT against Dbn1,0.636
18,GCUUAUGUUUCUGCCACUCTT against Olfr1136,0.124
19,GGUGGUAUCACCUCUAUCATT against Cfap52,-2.49 (active)
20,GGCGUAUGCAGAAUUCUACTT against Cox6c,-0.0709
21,AAUUCUGGACGAGGAGCAUTT against Abcc5,3.22 (active)
22,GGACAAUACGGAGAAAGAUTT against Mdfic,-0.522

row,Sequence,z-score
1,GGAUCACAGAAUAGAACAATT against Hpgds,0.237
2,GGAGUUUACGGCUAUUGACTT against Adap2,-0.884
3,GGAGCAUCUAUGAUUACAATT against Iqcg,3.24 (active)
4,CGAUCGGCGACCUUUUAGATT against Irak3,-0.527
5,GGAAGAGCUUUCUGGAAAUTT against Ndrg2,0.226
6,GGACAAGCUCCAAAACAACTT against Srsf4,-0.292
7,GGGAGACCGGCAAAAAAAATT against Pde1b,0.999
8,CGUGUGUGUUAUGAAUCAATT against Tmem161a,0.984
9,GGUUGAAACUGCUCUCAAGTT against Prl2a1,1.77
10,GGUAUUCGAAGCAUACAAUTT against Pdha2,3.47 (active)
11,GGGCAGGAAAAAAAAUUCATT against Vps13b,1.68
12,GCACUACAUUGUGGCUGUCTT against Itpr3,-2.57 (active)
13,GCCUCAGCAUUACCACUAUTT against Pof1b,-1.86
14,GGAUAUCACUUGCUAUUCCTT against Abraxas2,-0.406
15,GGGUUUUGAAAGAGGAAAATT against Osbpl8,1.52
16,GGCCAACUUCCUUUUUAAATT against Tomm40,-0.0619
17,GCUCCUCCAUCAGUUAGAUTT against Ube2v2,-1.06
18,GGAUCAGGAAGUAAACUUCTT against S100a6,2.57 (active)
19,CCUGGGUUGGAUAAAACUUTT against 6030458C11Rik,-0.0611
20,GCCACCCUUCUGGAGAUUCTT against Gm6787,1.49
21,GCUCCUGAUCAAAUAAAGUTT against Ldhb,0.279
22,GGAAAGAUCAUGGACAAGUTT against Dtna,2.06 (active)

row,Sequence,z-score
1,GCGUAUUUGGUGUUAAAAATT against Iars,0.417
2,GGUAUCACUACUUUUUAGUTT against Eri3,-0.742
3,GCGGAUGCAAAUCGAUGAATT against Cep135,-0.507
4,GGAUCAAGUGGCUGAUUUGTT against Ube2t,-0.457
5,GGUUGCUCACUCAUUUAACTT against Pa2g4,2.18 (active)
6,GGUGGUUUACCAAACGGUGTT against Ces2g,-0.00874
7,GGAGAAUGAAGAGUUAGACTT against Nfu1,0.608
8,GGGAUUCCAGACAUGGGAATT against Alg9,-0.191
9,GGCACAAGAGCAAAGGCUUTT against Gmppb,-0.575
10,GCGGGUUAACUUGUUUGGUTT against Zcwpw1,0.525
11,CCAUUGUGUGGUACUUAAATT against Mrm3,0.448
12,GGGAUGUGAGGGAAUUAACTT against B4galt3,-1.03
13,GCUGAUCCUCUCCCUUCAUTT against Tas2r131,-0.463
14,GGAAAAGAAAAUCGAGACCTT against Ubap2l,0.776
15,GUGGAAGACUUCACCGGACTT against Arxes1,2.01 (active)
16,GGCUGAAAAAUGCUUGAUUTT against Dhdds,-1.14
17,GGAUGAGUUUGACAAGCUGTT against Rhou,-0.735
18,GGAGAUCUUCAACUGCCACTT against Rps6kl1,0.842
19,GCCAAAUCUACUGUUAUUUTT against Fam174a,1.06
20,GGUUGAAGUCUAUUCUCGATT against Trap1,-0.139
21,GGAUGUGCACGAAGGACAGTT against Cdh2,2.09 (active)
22,GGAAAAAAGCCUCAUCGGATT against Wdr63,0.676

row,Sequence,z-score
1,GAACGGGUUACCAUGUGGUTT against Xkr9,0.546
2,GCCAAAUGUGCGUCAUCUATT against Zdhhc25,-2.54 (active)
3,GGCAAACCGACAGACUUCUTT against Riok1,-0.033
4,GGAUGGACUUCGUCAUGAATT against Cplx2,0.55
5,CCUGCAUACGAAGUACAUATT against Bsg,2.75 (active)
6,GCAAUGUGAGAAUUUUAACTT against Psg26,2.03 (active)
7,UGGCAAAAAGGUGAUAACUTT against Hbb-b2,0.86
8,GGGCAAACUCUAGAGCUACTT against Pdgfrl,-0.0578
9,GGACUCACAGUUAAAAGUATT against Gtse1,1.2
10,GGACAGAUUCGACAAAGAGTT against Olfr1535,-0.193
11,CCUACCCAAACCUACUAAATT against Gpt2,-0.168
12,GCCAGUUUAAGUCUCUCCATT against Tmem168,-2.37 (active)
13,GCGUAAAUCUCCACACUACTT against Vmn1r54,-1.57
14,GGUGCUCUCAGGAAAGUUGTT against Olfr1157,0.82
15,GGAACAACGGAAAAGCGAGTT against Ankrd1,1.25
16,GGAUCAAUGGUGUCUUUGUTT against Pdzk1,-2.2 (active)
17,GCAUAAGCGAAGAAGAAGUTT against Clk2,0.0795
18,CCUCCAGAUAAGAAUGUGCTT against Fnip1,-1.34
19,GCCUUAGGUUGAUAGGAGGTT against Tas2r110,-0.191
20,GCUGUUCCACAUUGAAGUGTT against Pcdh18,2.84 (active)
21,GGUCACAGAAUCGGUUUCATT against Cuta,1.02
22,GCUAGAGGAUGGCUGAGCUTT against Poll,-0.581

row,Sequence,z-score
1,GGAACACAAAGGUAAGAAATT against Raf1,0.0798
2,GCAGUUGAAUAUCAGACUGTT against Obox5,-0.973
3,GGGAUUGUGUGAAUCAUACTT against Tmem230,-1.27
4,CCGGUUUCAAAUUGCCACUTT against Psmb4,-2.73 (active)
5,GGCUCUAUCUUAAAAUAACTT against 4930542C12Rik,0.125
6,GCUUAAUAAUUUCAUCCAGTT against Brms1l,2.44 (active)
7,GGACACAGACACCAAACAATT against Kat2a,-1.71
8,GGCAGAGUUUGAAAAGAUCTT against Parp16,-1.42
9,GCAAUUUAAGUUUAGGAGATT against Heatr1,-0.215
10,GGGCUGGAGUCUGAUACAUTT against Rbm5,3.39 (active)
11,CCAUGUGACAGCAUUGUUGTT against Axin1,0.754
12,CCAUAAUAGAGGCAAUUACTT against Wscd1,0.302
13,CCUUUGACGGCCAUGAGUATT against Muc6,-1.39
14,GGAGUCCUAGAACACACAGTT against Snap29,-1.79
15,GGGCAAGAACUACAUCUGCTT against Wdr18,-0.288
16,GGGAGGUGCAGAUAGGAUUTT against Csrp1,0.912
17,GGACUUUGUGGAGAAUGUCTT against Cyp1a2,-0.876
18,GGGAAAAUGCGAUUCAUGATT against P2ry14,-0.774
19,GCUAGAAGCUUUCUAUUCUTT against Hsph1,1.68
20,GGACUGUUUUAGAUUACUUTT against Klra4,0.968
